IL1B secr inh: qHTS for Inhibitors of Inflammasome Signaling: IL-1-beta AlphaLISA Primary Screen. THP-1 LPS/ATP IL-1B secretion, AlphaLISA, 16 h; active compounds read low. activity change, % at 57.5 µM. actives 4.7% (n = 360,000). AID 743279, 2014; in the data active = activity change below about -50%; inconclusive = mostly about -30% to -49%; note: % is set by controls: 0 for no effect and ±100 for the full control effect
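Secreted IL-1B measured by AlphaLISA bead assay after 16 h compound exposure of THP-1 cells; compounds (final up to 57.5 uM) added 1 h before LPS (250 ng/mL) and ATP (1.25 mM) stimulation; lower signal means less secretion.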
HepG2 viability: qHTS for Inhibitors of TGF-b: Cytotox Counterscreen | Potency, µM (doses to about 46.1 µM), inactives show at the highest dose activity change, negative = cytotoxicity, usual class: cytotoxic | actives 0.76% (n = 410,000) | AID 588856, 2011 | HepG2 CAGA-GFP viability, ATP luminescence, 18 h; note: potency is the fitted concentration of half-maximal effect
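HepG2 CAGA-GFP cells (1000/well, DMEM with 1% FBS) received compound, then TGF-beta at 500 pg/mL final, and were incubated 18 hours at 37 degrees C. Viability was read by CellTiter-Glo luminescence. Media-only wells were set as complete cell-killing and DMSO as no toxicity.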
TGFb inhibitor: qHTS for Inhibitors of TGF-b | HepG2 CAGA-GFP TGF-b/SMAD3 reporter, GFP fluorescence, 18 h; TGF-beta stimulated, 500 pg/mL final | Potency, µM (highest dose often 46.1 µM), without a hit: at the highest dose activity, negative = inhibition, usual class: inhibitors | actives 1.2% (n = 410,000) | AID 588855, 2011; note: potency is the fitted concentration of half-maximal effect; % is set by controls: 0 for no effect and ±100 for the full control effect; nearly all actives have a fitted effect of over 65% in size
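Using HEPG2 CAGA-GFP reporter cells at 1000 cells/well, we pinned test compounds, stimulated with recombinant TGF-beta (500 pg/mL final) and measured total well GFP after 18 h.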
ATXN2 expr inh: Primary qHTS for Inhibitors of ATXN expression; HEK-293 ATXN2-luciferase reporter, luminescence, 24 h; Potency, µM (series often up to 57 µM), inactives show top-dose activity change, negative = inhibition, hits mostly inhibitors; actives 0.72% (n = 360,000); AID 1745845, 2022; note: potency is the fitted concentration of half-maximal effect; % is set by controls: 0 for no effect and ±100 for the full control effect; nearly all actives have a fitted effect of over 55% in size
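qHTS (up to 57 uM final) was run with 24 h compound exposure of reporter cells at 37 °C. Each well was multiplexed: SteadyGlo luminescence measured ATXN2-luciferase expression after a fluorogenic Gly-Phe-AFC viability readout (25 uM final).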
ATXN viability: Viability Counterscreen for Primary qHTS for Inhibitors of ATXN expression; S2 cells (HEK-293 line with an ATXN2-luciferase reporter) viability, CellTiter-Fluor protease fluorescence, 24 h; Potency, µM (top dose mostly 56.7 µM), usual class: cytotoxic; actives 0.49% (n = 400,000); note: potency is the fitted concentration of half-maximal effect; nearly all actives have a fitted effect of over 40% in size
An asterisk follows results filed as active; i = inactive; ? = inconclusive; nt = not tested or not shown; [ ] = another dose, or the depositor's remark. A selection: hits, their analogues and other compounds. The true share with any hit is near 5.7%. Unless noted, calls come from the whole dose curve; as a rule, active = well fitted curve in the direction sought with a large enough effect; inconclusive = small, poorly fitted or top-dose-only effect, or another doubt; inactive = no such curve, though single readings can be large; an effect the other way counts as inactive or inconclusive.

SMILES | IL1B secr inh | HepG2 viability | TGFb inhibitor | ATXN2 expr inh | ATXN viability
Cc1ccc(-c2nnc(Nc3ccc(OC(F)(F)Cl)cc3)c3ccccc23)cc1S(=O)(=O)NC(C)(C)CO | nt | -28% | ? | 0% | i
CCC12CN3CCN(CC(C3)/C1=N/NC(=O)c1ccncc1)C2 | 0 | 8% | 1.1µM* | -11% | i
COc1cccc(C(c2nnnn2-c2c(C)cccc2C)N2CCC(n3c(=O)[nH]c4ccccc43)CC2)c1OC (configuration not stated) | -84* | -3% | ? | ? | ?
CC(=O)OC1C(=O)OCC23CCC4(C)OC4C2OC2CC(OC(=O)C=CC=CC(=O)OCCC1C)C3(C)C21CO1 (configuration not stated) | -101* | -26% | -63% | ? | 0.03µM*
CCc1ccc(CNCCc2ccccc2F)cc1 | -57* | -61% | ? | 1% | i
CC(=CCCC1=CCC(C2=CC(=O)OC2O)OC1O)CCC1=C(C)CCCC1(C)C (configuration not stated) | nt | nt | nt | -6% | nt
O=[N+]([O-])c1cc([N+](=O)[O-])c2ccccc2c1 | nt | nt | nt | -16%[116 µM] | ?
O=C(Nc1ccccc1)NC1CC2CCC(C1)N2 (configuration not stated) | -28 | -8% | -25% | 1% | i
CCCCCCC[n+]1ccc(-c2cc[n+](CCCCCCC)cc2)cc1 | -5 | -40% | -8% | -16% | i
CCOP(=O)(OCC)c1nc(-c2ccc(Cl)cc2)oc1NCc1ccccc1 | -54* | -62% | ? | nt | i
O=C(c1ccccc1Cl)N1CCC(c2nc3ccccc3s2)CC1 | nt | -19% | ? | 0% | ?
CCCC/C(=N/O)c1c(C)[nH]c2ccccc12 | -4 | 0% | -4% | 0% | i
COC(=O)C1=C(c2ccc(F)cc2F)C[C@@H]2CC[C@H]1N2C(=O)NC1CCCCC1 | 2 | 6% | 13% | 6% | i
N=c1c2c(n(Cc3ccc(Cl)cc3Cl)c3c1CCC3)CCCC2 | -60* | -22% | -12% | ? | i
CCOC(=O)c1c(-n2c(C)cc(/C=C3/C(=O)NC(=O)N(CC)C3=O)c2C)sc2c1CCCC2 | 6 | -17% | -25% | -24% | i
CCCCn1nnnc1C(c1ccc(OC)cc1)N1CCC2(CC1)C(=O)NCN2c1ccccc1 (configuration not stated) | -13 | -36% | ? | -24% | ?
Cc1ccc(-c2c(C)n3c4c(=O)n(C)c(=O)n(C)c4nc3n2CCO)cc1 | nt | -1% | -6% | -15% | ?
C=CCN1C(=O)NC(=O)/C(=C\c2ccc(-c3ccccc3[N+](=O)[O-])o2)C1=O | -100* | -10% | ? | -8%[11.3 µM] | i
O=c1nc(/C=C/c2ccc(Cl)cc2Cl)cc(C(F)(F)F)[nH]1 | -87* | 11µM* | 16µM* | nt | i
Fc1ccccc1CNCCc1c[nH]c2ccccc12 | -29 | -18% | 10% | -22% | i
CC(=O)c1cccc(NC(=O)C2CCN(S(=O)(=O)c3ccc4c(c3)oc(=O)n4C)CC2)c1 | nt | -33% | -10% | -5% | i
N#CCn1c(CCl)nc2ccccc2c1=O | -56* | -23% | 1% | ? | ?
CC(Cc1ccccc1)N(C)Cc1ccco1 (configuration not stated) | nt | nt | nt | 0% | i
COc1ccc(C)cc1NC(=O)Cn1c(=O)oc2cc(S(=O)(=O)N3CCCCC3)ccc21 | nt | -34% | -24% | -11% | i
O=c1[nH]c2ccccc2n1C1CCN(C(CCc2ccccc2)c2nnnn2-c2ccc3c(c2)OCCO3)CC1 (configuration not stated) | ? | -18% | ? | 7.9µM* | nt
SMILES | IL1B secr inh | HepG2 viability | TGFb inhibitor | ATXN2 expr inh | ATXN viability
COC(=O)C1=C(c2ccc(OC(F)(F)F)cc2)C[C@@H]2CC[C@H]1N2C(=O)NCCNC(C)=O | 19 | -3% | ? | -6% | i
C=CC[C@@H](CC(=O)N(CCO)Cc1ccccc1)C(=O)NC[C@@H](OC(=O)[C@@H](CC=C)CC(=O)OC(C)(C)C)c1ccccc1 | ? | -14% | -24% | ? | 20µM*
Cc1cccc(CN2CCCC(C(=O)c3cccc(OC(C)C)c3)C2)n1 (configuration not stated) | 34 | -52% | ? | nt | 32µM*
O=S(=O)(O)C(F)(F)C(F)(F)C(F)(F)C(F)(F)C(F)(F)C(F)(F)C(F)(F)C(F)(F)F | nt | nt | nt | 15%[116 µM] | ?
COC(=O)C1=C(c2ccc(OCc3ccccc3)cc2)C[C@@H]2CC[C@H]1N2C(=O)NC1CCN(Cc2ccccc2)CC1 | -21 | -76% | ? | 13µM* | 11µM*
CCOc1ccc(-c2nc(CSCC(=O)NCCc3ccc(OCC)c(OCC)c3)c(C)o2)cc1 | nt | -16% | -17% | 20µM* | 32µM*
CCOc1ccc(N=Cc2c(O)n(-c3ccc(C)c(C)c3)c(=O)[nH]c2=O)cc1 | 18 | 5.6µM* | 0% | -1% | i
CCOC(=O)c1c(-n2c(C)cc(C=C3C(=O)NC(=S)NC3=O)c2C)sc2c1CCCC2 | -110* | -47% | ? | 20µM* | 22µM*
O=C(O)C(=O)c1cn(Cc2ccccc2)c2ccc(-c3ccc(OC(F)(F)F)cc3)cc12 | nt | nt | nt | -7% | nt
O=C1NCN(c2ccccc2)C12CCN(C(c1ccccc1OC(F)(F)F)c1nnnn1-c1ccc3c(c1)OCCO3)CC2 (configuration not stated) | ? | 5% | ? | 0% | 22µM*
COc1cccc(Nc2nc(C(N)Cc3ccc(F)cc3)cs2)n1 (configuration not stated) | -64* | -73% | ? | 25µM* | ?
Cn1cccc1/C=C1/C(=O)NC(=O)N(C(C)(C)C)C1=O | -7 | -6% | -9% | 1% | i
O=[N+]([O-])c1ccccc1CCl | -68* | 1% | -1% | 17% | i
COC(=O)C1=C(c2ccc(OC(F)(F)F)cc2)C[C@@H]2CC[C@H]1N2C(=O)NCCOc1ccc(OC)cc1 | -54* | -9% | ? | ? | ?
CCN(CC)S(=O)(=O)c1ccc(NN=C(C#N)C#N)cc1 | -81* | -53% | ? | -24% | ?
COc1cc2c(cc1OC)-c1c3c(cc4c1[C@@H](C2)N(C)CC4)OCO3 | -81* | -26% | -27% | ? | i
CCc1ccc([C@H]2[C@@H]3C(=O)C[C@@H]4C(=O)N(Cc5ccccc5)C(=O)[C@@H]4[C@@H]3CN2S(=O)(=O)c2ccc(C)cc2)cc1 | -15 | 2% | ? | 7% | i
O=C1NCCOC(=O)[C@H](Cc2ccc(F)cc2)CC/C=C/C[C@@H]1CC(=O)N(CCO)Cc1ccccc1 | 29 | -13% | ? | -4% | i
CC(C)Oc1ccc(C(=O)Nc2ccc3c(c2)CCCN3C(=O)c2cccs2)cc1 | nt | -27% | -12% | ? | ?

Screening data from PubChem BioAssay.
